Measured values as given in PubChem BioAssay (NCI).
About 83,000 compounds went through this panel and 20% of them were active in at least one assay; those are over-represented in the sample as a whole.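 Method: cells in 96-well plates; compound added at one concentration; 48 h incubation; percent growth measured; values under 10 scored active.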 Values without a mark were called inactive. Activity calls are given as the source filed them.

Columns and labels:
Test in all cases: NCI-60 one-dose screen, 48 h (100 = growth as untreated, 0 = no growth, -100 = all killed)
[1] = tested on: HCT-15 colon; conditions: 10 µM unless noted
[2] = tested on: SNB-75 CNS; conditions: 10 µM unless noted
[3] = tested on: SNB-19 CNS; conditions: 10 µM unless noted
[4] = tested on: U251 CNS; conditions: 10 µM unless noted
[5] = tested on: PC-3 prostate; conditions: 10 µM unless noted
[6] = tested on: SK-MEL-5 melanoma; conditions: 10 µM unless noted
[7] = tested on: UACC-62 melanoma; conditions: 10 µM unless noted
[8] = tested on: LOX IMVI melanoma; conditions: 10 µM unless noted
[9] = tested on: SK-MEL-28 melanoma; conditions: 10 µM unless noted
[10] = tested on: SK-MEL-2 melanoma; conditions: 10 µM unless noted
[11] = tested on: EKVX NSCLC; conditions: 10 µM unless noted
[12] = tested on: SN12C renal; conditions: 10 µM unless noted
[13] = tested on: UO-31 renal; conditions: 10 µM unless noted
[14] = tested on: TK-10 renal; conditions: 10 µM unless noted
[15] = tested on: ACHN renal; conditions: 10 µM unless noted
[16] = tested on: CAKI-1 renal; conditions: 10 µM unless noted
[17] = tested on: A498 renal; conditions: 10 µM
[18] = tested on: CCRF-CEM leukemia; conditions: 10 µM unless noted
[19] = tested on: HL-60(TB) leukemia; conditions: 10 µM unless noted
[20] = tested on: HT29 colon; conditions: 10 µM unless noted

Structure (SMILES) | growth [1] | growth [2] | growth [3] | growth [4] | growth [5] | growth [6] | growth [7] | growth [8] | growth [9] | growth [10] | growth [11] | growth [12] | growth [13] | growth [14] | growth [15] | growth [16] | growth [17] | growth [18] | growth [19] | growth [20]
O=C(N/N=C\c1ccc(N(CCCl)CCCl)cc1)c1cccc([N+](=O)[O-])c1 | 98.7% | 60% | 77.3% | 73.9% | 89.1% | 93.9% | 77.9% | 83.4% | 108% | 101% | 88.6% | 88.9% | 90.6% | 99.2% | 94.4% | 89.3% | 118% | 82.5% | – | –
Cc1cnc(/C=C/C(=O)O)cc1-c1cc2c(cc1C)C(C)(C)CCC2(C)C | 53.9% | 62.5% | 97.4% | 70.9% | 74.8% | 62.8% | 65.8% | 47.9% | 41.5% | 74.4% | 46% | 90.5% | 68.4% | 113% | 81.7% | 79% | 105% | 85% | 63.3% | –
COc1ccc(/C=C\c2cc(OC)c(OC)c(OC)c2)cc1NS(=O)(=O)c1ccc(Cl)cc1 | 54.2% | – | 87.2% | 77.8% | 42.7% | 51.6% | 45.1% | 71.3% | 53% | 69.5% | – | 79.8% | 55.1% | 80.2% | 62.2% | 42.8% | 47% | 78% | 54.1% | 75.7%
C1CCC([PH+](C2CCCCC2)C2CCCCC2[PH+](C2CCCCC2)C2CCCCC2)CC1.[Au].[CH-]1CCCCC1CC1CCCC[N-]1 (configuration not stated) | -36.9% (active) | – | -89% (active) | -78.1% (active) | -22.2% (active) | -99.8% (active) | -71% (active) | -97.2% (active) | -70.5% (active) | -55.7% (active) | -61.9% (active) | -32% (active) | -81.4% (active) | -43.4% (active) | -72.5% (active) | -31.3% (active) | -91.6% (active) | -12.5% (active) | – | 1.89% (active)
O=NNc1ccccn1 | 40.2% | 95.5% | 101% | 80.1% | 82.9% | 99.3% | 85.9% | 71.1% | 100% | 23.3% | 109% | 87.4% | 83.6% | 91% | 11.2% | 43.6% | 96.5% | 126% | 73.8% | –
